Our source for the outcome values is PubChem BioAssay (EPA / NIEHS).

Inconclusive results are not listed. Activity calls are given as the source filed them. Rule for the calls: active = hit-call score of the fitted dose curve at least 0.9, where 1 is the maximum; inconclusive = response in the unintended direction; inactive = score below 0.9.

Sequence of Cellular tumor antigen p53 (Homo sapiens) (P04637 whole entry, looked up): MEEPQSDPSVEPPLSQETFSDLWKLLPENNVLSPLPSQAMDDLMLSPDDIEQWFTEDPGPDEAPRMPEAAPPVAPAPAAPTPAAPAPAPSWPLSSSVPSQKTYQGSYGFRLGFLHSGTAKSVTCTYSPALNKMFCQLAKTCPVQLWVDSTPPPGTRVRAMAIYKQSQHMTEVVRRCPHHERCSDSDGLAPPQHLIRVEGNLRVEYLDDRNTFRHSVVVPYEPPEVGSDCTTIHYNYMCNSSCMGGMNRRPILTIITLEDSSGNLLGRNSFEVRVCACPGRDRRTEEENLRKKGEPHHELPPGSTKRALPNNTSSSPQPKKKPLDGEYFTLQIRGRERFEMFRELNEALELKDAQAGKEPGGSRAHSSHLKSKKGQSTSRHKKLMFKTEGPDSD

Tested on in the first experiment: not listed separately
In words: TOX21_p53_BLA_p5_viability: Viability Assessment in the Tox21 HCT-116 p53 Agonism Beta-lactamase Assay, Phase 5 (AID 2283600). In a few lines: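 HCT-116 p53 beta-lactamase reporter cells, 4000/well, were exposed to compound (pin transfer, 217-fold dilution) for 16 hours at 37C. Cellular ATP was read by CellTiter-Glo luminescence after 30 min at room temperature.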
For `CC(C)S`, the compound was called inactive.

Turning to `C=C(C)C(=O)OCCCCCCOC(=O)C(=C)C`, the compound was classed as inactive.

As to `CCCCCCCCCCCCCCBr`, the compound was classed as inactive.

Regarding `O=C1OC(=O)C2CC=CCC12` (centres undefined), the compound was called inactive.

With `C[Se]CC[C@H](N)C(=O)O`, the outcome was inactive.

In the case of `CN1C(=O)c2ccc([N+](=O)[O-])cc2C1=O`, the result was inactive.

Turning to `CC(=O)OCC(=O)Nc1cc(C#N)cc(NC(=O)COC(C)=O)c1Cl`, the call was inactive.

As for `COc1ccc2cc([C@H](C)CO)ccc2c1`, the call was inactive.

With `NC(=O)c1cn(Cc2c(F)cccc2F)nn1`, the compound was classed as inactive.

`CC(=O)OCC[N+](C)(C)C`: the compound was classed as inactive.

`C1COCCO1`: the outcome was inactive.

As for `C=C(C)C(=O)NCCC[N+](C)(C)C`, the compound was classed as inactive.

Consider `CC(C)(C)NCC(O)COc1cccc2c1C[C@H](O)[C@H](O)C2` (some centres undefined), for which the call was inactive.

Consider `CC/C=C(\C(=O)N[C@@H]1C(=O)N2C(C(=O)OCOC(=O)C(C)(C)C)=C(COC(N)=O)CS[C@H]12)c1csc(N)n1`, for which the compound was called inactive.

As for `CC(C)(C)NCCO`, the compound was called inactive.

On to `CC1CCCC(=O)C1=O` (centres undefined), for which the compound was called inactive.

With `CN(CC(=O)N1CCOCC1)Cc1c(Cl)cccc1NC(=O)c1ccccc1`, the outcome was inactive.

As for `O=C1NCCN1CCO`, the compound was classed as inactive.

For the compound `O=C(NCCc1c[nH]c2ccccc12)c1cccnc1`, the compound was classed as inactive.

In the case of `CC1(C)O[C@@H]2C[C@H]3[C@@H]4CCC5=CC(=O)C=C[C@]5(C)[C@H]4[C@@H](O)C[C@]3(C)[C@]2(C(=O)CO)O1`, the compound was classed as inactive.

Regarding `O=C(O)CCS`, the compound was called inactive.

Turning to `CCCCOC(=O)CCS`, the compound was called inactive.

A further experiment addresses Cellular tumor antigen p53 (Homo sapiens) (UniProt P04637). In words: TOX21_p53_BLA_p4_ratio: Tox21 HCT-116 p53 Agonism Beta-lactamase Assay, Ratio, Phase 4 (AID 2283601). In a few lines: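 Signal is the blue/green (460nm/530nm) ratio of cleaved versus uncleaved CCF4-AM substrate, read after 2 h substrate loading. Cells were HCT116 carrying the p53-responsive beta-lactamase reporter, dosed 16 h at 37C, 5% CO2; CellTiter-Glo measured in parallel.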
Take `CC(C)S`: the result was inactive.

For the compound `CCc1cccc(C)c1`, the result was inactive.

In the case of `CCCCCCCCCCCCCCBr`, the result was inactive.

With `C[Se]CC[C@H](N)C(=O)O`, the outcome was inactive.

As for `O=C(O)c1ccc(O)cc1O`, the outcome was inactive.

Take `CN1C(=O)c2ccc([N+](=O)[O-])cc2C1=O`: the result was inactive.

Consider `COc1ccc2cc([C@H](C)CO)ccc2c1`, for which the result was inactive.

Take `NC(=O)c1cn(Cc2c(F)cccc2F)nn1`: the result was inactive.

Regarding `CC(=O)OCC[N+](C)(C)C`, the result was inactive.

`NC(Cc1ccccc1)C(=O)O` (centres undefined): the result was inactive.

In the case of `C=CCCCC`, the outcome was inactive.

In the case of `CO[C@H]1/C=C/O[C@@]2(C)Oc3c(C)c(O)c4c(O)c(c5c(nc6cc(C)ccn65)c4c3C2=O)NC(=O)/C(C)=C\C=C\[C@H](C)[C@H](O)[C@@H](C)[C@@H](O)[C@@H](C)[C@H](OC(C)=O)[C@@H]1C`, the outcome was inactive.

In the case of `C=C(C)C(=O)NCCC[N+](C)(C)C`, the outcome was inactive.

Take `CC(C)(C)NCC(O)COc1cccc2c1C[C@H](O)[C@H](O)C2` (some centres undefined): the outcome was inactive.

Regarding `CC/C=C(\C(=O)N[C@@H]1C(=O)N2C(C(=O)OCOC(=O)C(C)(C)C)=C(COC(N)=O)CS[C@H]12)c1csc(N)n1`, the result was inactive.

For `COC(=O)CS`, the result was inactive.

Regarding `CC(C)=CC(C)(C)C`, the result was inactive.

Take `O=C(O)CCNC(=O)c1ccc(N=Nc2ccc(O)c(C(=O)O)c2)cc1`: the result was inactive.

For `CC(C)(C)NCCO`, the result was inactive.

As for `CC1CCCC(=O)C1=O` (centres undefined), the result was inactive.

In the case of `CCCCCCCC/C=C\CCCCCCCC(N)=O`, the result was inactive.

For the compound `CN(CC(=O)N1CCOCC1)Cc1c(Cl)cccc1NC(=O)c1ccccc1`, the result was inactive.

With `CC(CO)CO`, the result was inactive.

Consider `O=C1NCCN1CCO`, for which the outcome was inactive.

As for `O=C(NCCc1c[nH]c2ccccc12)c1cccnc1`, the outcome was inactive.

`O=C(O)CCS`: the result was inactive.

With `CCCCOC(=O)CCS`, the result was inactive.
